Experimental data: PubChem BioAssay (NCATS)
Inconclusive results are not listed. Where a call stands in place of a potency, no number is given. A number with no mark means an inactive call. The source made the active and inactive calls. The call rests on the fitted dose curve; in most records, active means well fitted inhibition curve with a large enough effect; inconclusive means small, poorly fitted or top-dose-only effect; inactive means no such curve, though single readings can be large or run the other way.

Assays:
[1] = tested on: Zika virus NS2B-NS3 protease (unlinked complex); test: Primary screen GU Rhodamine qHTS for Zika virus inhibitors: Unlinked NS2B-NS3 protease assay (AID 1347159); settings: Recombinant ZIKV NS2B-NS3 protease, Rhodamine110 substrate fluorescence; series mostly up to 107 µM; further: nearly all actives have a fitted effect of over 60% in size
Procedure, shortened: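 Noncovalent NS2B hydrophilic domain/NS3 protease complex (25 nM final) in 10 mM Tris-HCl pH 8.0, 0.01% Tween 20, preincubated 15 min with compounds (up to 114 microM), then 1.5 microM Rhodamine110 substrate. Fluorescence change over 15 min fitted to 4-parameter Hill.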

[2] = tested on: Zika virus NS2B-NS3 protease (linked construct); test: Primary screen NINDS Rhodamine qHTS for Zika virus inhibitors (AID 1347160); settings: purified NS2B-NS3 protease, Rhodamine110 substrate fluorescence; series mostly up to 57.1 µM; further: nearly all actives have a fitted effect of over 55% in size
Procedure, shortened: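 Purified NS2B-NS3 protease with the NS2B hydrophilic domain joined by a flexible linker (25 nM) in 10 mM Tris-HCl pH 8.0, 0.01% Tween 20, preincubated 15 min at RT with compound; Rhodamine110 peptide substrate 1.5 µM; fluorescence change over 15 min; 4-parameter Hill fit.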

| SMILES | Potency [1] | Potency [2] | activity change, negative = inhibition [1] | activity change, negative = inhibition [2] |
| --- | --- | --- | --- | --- |
| COCCOc1cnc2ccn([C@H](C)c3nnc4c(F)cc(-c5cnn(C)c5)cn34)c(=O)c2c1 | inactive | inactive |  |  |
| COC(=O)C1=C2Nc3ccccc3C23CCN2CCCC(C(C)O)(C1)C23 (configuration not stated) | inactive | inactive |  |  |
| Cc1ccc([N+](=O)[O-])cc1S(=O)(=O)N(C)/N=C/c1cnc2ccc(Br)cn12 | inactive | inactive |  |  |
| COC(=O)C1=CO[C@@H](O[C@@H]2O[C@H](CO)[C@@H](O)[C@H](O)[C@H]2O)[C@@H]2C(CO)=CC[C@]12O | inactive | inactive |  |  |
| CS(=O)(=O)N(CC(=O)NCC1CC1)c1cc(C(F)(F)F)ccc1Cl | inactive | inactive |  |  |
| Cc1ccc(NC(=O)c2ccc(CN3CC[C@H](N(C)C)C3)c(C(F)(F)F)c2)cc1Nc1nccc(-c2cncnc2)n1 | inactive | inactive |  |  |
| O=C(c1ccc(/C=C/c2n[nH]c3ccccc23)cc1)N1CCNCC1 | inactive | inactive |  |  |
| Cn1nnc(-c2ccc(-c3ccc(N4C[C@H](COP(=O)(O)O)OC4=O)cc3F)cn2)n1 | inactive | inactive |  |  |
| CCCCc1nc2cc(/C=C/C(=O)NO)ccc2n1CCN(CC)CC | inactive | inactive |  |  |
| CC(=O)N1CCc2ccc(O)c(OC3OC(COC4OCC(O)(CO)C4O)C(O)C(O)C3O)c2C1Cc1ccc(O)cc1 (configuration not stated) | inactive | inactive |  |  |
| CN=C(N)NCCCCC/C=C(/C)CC(C)C1OC(=O)C(C)C(O)/C=C/C(C)C(O)CC(O)C(C)C(O)CCC(C)C(O)CC2(O)OC(CC(OC(=O)CC(=O)O)CC(O)CC(O)C(C)C(O)/C(C)=C/CCC1C)CC(O)C2O (configuration not stated) | inactive | inactive |  |  |
| Cc1cnc(NC(=O)Nc2cc(Br)c(C)cc2OCC2CNCCO2)cn1 (configuration not stated) | inactive | inactive |  |  |
| CCOc1cc(C)c(Cl)cc1S(=O)(=O)n1cnc2ccccc21 | inactive | inactive |  |  |
| CC(C)(O)CC(CO)NC(=O)CC(O)CC(=O)Cc1ccccc1 (configuration not stated) | inactive | inactive |  |  |
| Cn1c(=O)cc(N2CCCC(N)C2)n(Cc2cc(F)ccc2C#N)c1=O (configuration not stated) | inactive | inactive |  |  |
| C[C@@H]1O[C@@H](O[C@H]2[C@H](OC(=O)[C@]34CCC(C)(C)C[C@H]3C3=CCC5[C@@]6(C)C[C@H](O)[C@H](O[C@@H]7O[C@H](CO)[C@@H](O[C@H]8OC[C@](O)(CO)[C@H]8O)[C@H](O)[C@H]7O)[C@@](C)(CO)C6[C@H](O)C[C@@]5(C)[C@]3(C)C[C@H]4O)OC[C@H](O)[C@@H]2O)[C@H](O)[C@H](O)[C@H]1O[C@@H]1OC[C@@H](O)[C@H](O[C@@H]2OC[C@](O)(CO)[C@H]2O)[C@H]1O (some centres not stated) |  |  | 20.8% [at 19.1 µM] | 33.3% [at 10.7 µM] |
| Cc1ccc(Cc2c(C)nc3nc(SCC(=O)NCCN4CCNCC4)nn3c2C)cc1 | inactive | inactive |  |  |
| CC1(C)CC[C@@]2(C(=O)O[C@@H]3O[C@H](CO)[C@@H](O)[C@H](O)[C@H]3O)C(C1)C1=CCC3[C@@]4(C)CC[C@@H](O[C@@H]5O[C@H](C(=O)O)[C@@H](O[C@@H]6OC[C@@H](O)[C@H](O)[C@H]6O)[C@H](O[C@@H]6OC[C@](O)(CO)[C@H]6O)[C@H]5O)C(C)(C)C4CC[C@@]3(C)[C@]1(C)C[C@H]2O (some centres not stated) | inactive | inactive |  |  |
| Nc1nc2c(ncn2[C@@H]2O[C@@H]3COP(=O)(O)O[C@H]3[C@H]2O)c(=O)[nH]1 | inactive | inactive |  |  |
| COC(=O)/C=C/C12COC(C)(C)C1C(O)C(OC(C)=O)C1(C)C2CCC2(C)C(c3ccoc3)OC(=O)C3OC321 (configuration not stated) | inactive | inactive |  |  |
| O=C(NCc1cccc(O)c1)c1cc2cc(F)ccc2[nH]1 | inactive | inactive |  |  |
| CC1(C)CC[C@]2(C(=O)O[C@@H]3O[C@H](CO)[C@@H](O)[C@H](O)[C@H]3O)CC[C@]3(C)C(=CCC4[C@@]5(C)C[C@@H](O)[C@H](O)C(C)(C)C5CC[C@]43C)C2[C@@H]1O (some centres not stated) | inactive | inactive |  |  |
| CC[C@H](C)[C@H](NC(=O)[C@H]([C@@H](C)CC)N(C)C(C)=O)C(=O)N[C@H](C(=O)N[C@@H](CC(C)C)C(=O)[C@@]1(C)CO1)[C@@H](C)O | inactive | inactive |  |  |
| CC1=C(CO)C(=O)O[C@@H]([C@@H](C)[C@H]2CC[C@H]3[C@@H]4C[C@H]5O[C@]56[C@@H](O)C=CC(=O)[C@]6(C)[C@H]4CC[C@]23C)C1 | inactive | inactive |  |  |
| Cc1oc2ccccc2c1CNC(=O)NCc1cccs1 | inactive | inactive |  |  |
| CO[C@H]1C[C@@H]2CC[C@@H](C)[C@@](O)(O2)C(=O)C(=O)N2CCCC[C@H]2C(=O)O[C@H]([C@H](C)C[C@@H]2CC[C@@H](OP(C)(C)=O)[C@H](OC)C2)CC(=O)[C@H](C)/C=C(\C)[C@@H](O)[C@@H](OC)C(=O)[C@H](C)C[C@H](C)/C=C/C=C/C=C/1C | inactive | inactive |  |  |
